We go through one sequence from PMC7862700, “An all-to-all approach to the identification of sequence-specific readers for epigenetic DNA modifications on cytosine”.

Test in all cases: DAPPL (digital affinity profiling via proximity ligation, sequencing); 10 mM Tris-HCl pH 7.5, 50 mM NaCl, 1 mM DTT, 4% glycerol, room temperature, 30 min; GST-TFs on glutathione beads, 16-mer random dsDNA library, 0.1% formaldehyde crosslink after washing; high values mean tight binding
Test [1] deals with T1, FEV (Homo sapiens, UniProt Q99581 1-238).
T1 sequence: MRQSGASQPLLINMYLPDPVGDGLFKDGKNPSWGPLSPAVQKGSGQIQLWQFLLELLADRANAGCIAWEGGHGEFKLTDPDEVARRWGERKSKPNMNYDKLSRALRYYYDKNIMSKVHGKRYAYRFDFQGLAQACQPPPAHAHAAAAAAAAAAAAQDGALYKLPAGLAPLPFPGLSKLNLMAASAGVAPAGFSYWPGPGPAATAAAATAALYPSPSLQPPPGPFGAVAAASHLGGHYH
The settings on record: protein: recombinant; tags: N-terminal GST; dsDNA, one strand shown. Put shortly: (§1)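 Yeast served to express human transcription factors as GST fusions, which were then captured on glutathione beads and labelled with DNA barcodes. Pooled with a tag-only sample, they were incubated with 200 nmole of a 16-mer random double-stranded DNA library for 30 min at room temperature in Tris/NaCl/DTT/glycerol buffer, washed, crosslinked with 0.1% formaldehyde, ligated by proximity, amplified by PCR and sequenced. Dividing each hexamer's read frequency for a factor by its frequency for the tag-only sample gives the binding signal.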

The target of test [2] is ETV5 (Homo sapiens, UniProt P41161 1-510). As to conditions: protein: recombinant; tags: N-terminal GST; dsDNA, one strand shown. Put shortly: as §1
Test [3] has as its target HSF1 (Homo sapiens, UniProt Q00613 1-529). As to conditions: protein: recombinant; tags: N-terminal GST; chain copies: 3; dsDNA, one strand shown. Put shortly:
as §1

Test [4] addresses T2, SPIC (Homo sapiens, UniProt Q8N5J4 1-248).
T2 sequence: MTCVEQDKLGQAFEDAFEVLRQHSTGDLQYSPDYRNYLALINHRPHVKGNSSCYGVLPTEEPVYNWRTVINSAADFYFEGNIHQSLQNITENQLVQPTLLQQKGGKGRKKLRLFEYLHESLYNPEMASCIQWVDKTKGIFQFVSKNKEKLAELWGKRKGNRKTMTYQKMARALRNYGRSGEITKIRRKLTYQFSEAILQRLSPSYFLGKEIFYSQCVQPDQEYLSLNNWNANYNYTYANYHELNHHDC
As to conditions: protein: recombinant; tags: N-terminal GST; dsDNA, one strand shown. The method in brief: as §1

Test [5] deals with ELF4 (Homo sapiens, UniProt Q99607 1-663). As to conditions: protein: recombinant; tags: N-terminal GST; dsDNA, one strand shown. Put shortly:
as §1

The target in test [6] is T3, ELK4 (Homo sapiens, UniProt P28324-2 1-405).
T3 sequence: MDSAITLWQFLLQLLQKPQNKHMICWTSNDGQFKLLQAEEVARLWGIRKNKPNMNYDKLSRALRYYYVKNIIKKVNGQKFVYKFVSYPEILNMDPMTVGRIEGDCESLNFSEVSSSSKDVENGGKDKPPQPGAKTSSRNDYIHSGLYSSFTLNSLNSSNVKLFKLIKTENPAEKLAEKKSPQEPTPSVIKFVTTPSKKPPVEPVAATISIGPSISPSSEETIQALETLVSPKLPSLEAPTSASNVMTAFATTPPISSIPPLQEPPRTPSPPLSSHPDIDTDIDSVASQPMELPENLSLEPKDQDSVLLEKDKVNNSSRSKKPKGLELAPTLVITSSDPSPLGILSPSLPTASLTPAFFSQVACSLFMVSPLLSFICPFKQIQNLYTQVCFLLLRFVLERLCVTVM
The settings on record: protein: recombinant; tags: N-terminal GST; dsDNA, one strand shown. The method in brief: as §1

In test [7] the target is T4, ETV2 (Homo sapiens, UniProt O00321 1-342).
T4 sequence: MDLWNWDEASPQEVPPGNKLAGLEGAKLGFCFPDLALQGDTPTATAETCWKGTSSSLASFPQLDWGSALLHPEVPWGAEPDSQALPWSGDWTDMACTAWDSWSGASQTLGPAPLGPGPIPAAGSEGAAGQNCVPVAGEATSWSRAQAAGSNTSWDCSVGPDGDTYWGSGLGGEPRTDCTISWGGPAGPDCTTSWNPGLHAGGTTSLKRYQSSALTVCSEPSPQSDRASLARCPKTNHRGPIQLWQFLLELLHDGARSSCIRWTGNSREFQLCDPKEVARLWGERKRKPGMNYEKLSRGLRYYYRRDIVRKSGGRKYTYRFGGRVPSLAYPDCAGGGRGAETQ
The settings on record: protein: recombinant; tags: N-terminal GST; dsDNA, one strand shown. Put shortly:
as §1

Test [8] has as its target T5, ELF3 (Homo sapiens, UniProt P78545 1-371).
T5 sequence: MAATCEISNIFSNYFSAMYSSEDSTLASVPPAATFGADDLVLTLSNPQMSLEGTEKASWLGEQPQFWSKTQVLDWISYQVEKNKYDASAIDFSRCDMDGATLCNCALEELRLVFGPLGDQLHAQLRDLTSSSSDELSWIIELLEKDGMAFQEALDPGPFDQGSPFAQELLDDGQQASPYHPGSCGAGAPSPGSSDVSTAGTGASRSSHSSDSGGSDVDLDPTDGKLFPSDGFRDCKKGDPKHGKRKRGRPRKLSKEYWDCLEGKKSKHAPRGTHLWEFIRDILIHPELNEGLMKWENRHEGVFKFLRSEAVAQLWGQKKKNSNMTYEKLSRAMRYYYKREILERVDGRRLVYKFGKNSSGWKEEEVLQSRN
The settings on record: protein: recombinant; tags: N-terminal GST; dsDNA, one strand shown. Put shortly:
as §1

The target in test [9] is CRX (Homo sapiens, UniProt O43186 1-299). As to conditions: protein: recombinant; tags: N-terminal GST; dsDNA, one strand shown. The method in brief:
as §1

For test [10], the target named is ETV1 (Homo sapiens, UniProt P50549 1-477). The settings on record: protein: recombinant; tags: N-terminal GST; dsDNA, one strand shown. Put shortly: as §1
In test [11] the target is T6, ERF (Homo sapiens, UniProt P50548 1-548).
T6 sequence: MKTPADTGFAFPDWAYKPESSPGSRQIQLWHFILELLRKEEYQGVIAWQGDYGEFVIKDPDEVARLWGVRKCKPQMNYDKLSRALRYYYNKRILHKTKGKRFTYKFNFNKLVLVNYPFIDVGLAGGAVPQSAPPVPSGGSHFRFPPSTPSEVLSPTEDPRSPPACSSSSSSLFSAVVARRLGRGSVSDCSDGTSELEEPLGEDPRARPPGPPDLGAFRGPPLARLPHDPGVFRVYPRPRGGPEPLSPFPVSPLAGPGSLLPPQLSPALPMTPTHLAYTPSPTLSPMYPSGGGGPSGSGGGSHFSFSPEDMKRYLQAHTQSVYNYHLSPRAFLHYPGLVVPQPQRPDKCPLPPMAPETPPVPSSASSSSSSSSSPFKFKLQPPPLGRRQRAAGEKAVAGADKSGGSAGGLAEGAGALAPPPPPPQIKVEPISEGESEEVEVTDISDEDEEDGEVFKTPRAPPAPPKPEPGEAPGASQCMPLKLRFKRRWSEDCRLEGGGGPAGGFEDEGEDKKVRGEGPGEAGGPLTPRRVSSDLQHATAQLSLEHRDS
As to conditions: protein: recombinant; tags: N-terminal GST; dsDNA, one strand shown. The method in brief:
as §1

Test [12] deals with T7, ETV3L (Homo sapiens, UniProt Q6ZN32 1-361).
T7 sequence: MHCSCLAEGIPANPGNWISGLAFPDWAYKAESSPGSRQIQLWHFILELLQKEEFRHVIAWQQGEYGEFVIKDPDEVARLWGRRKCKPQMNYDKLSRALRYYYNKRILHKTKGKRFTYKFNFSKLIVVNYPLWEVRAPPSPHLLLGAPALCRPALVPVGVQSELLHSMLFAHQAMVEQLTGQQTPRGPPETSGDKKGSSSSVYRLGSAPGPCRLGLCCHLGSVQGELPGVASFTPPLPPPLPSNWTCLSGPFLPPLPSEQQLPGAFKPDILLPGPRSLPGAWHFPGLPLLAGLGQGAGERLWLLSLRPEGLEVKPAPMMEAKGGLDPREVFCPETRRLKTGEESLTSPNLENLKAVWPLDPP
The settings on record: protein: recombinant; tags: N-terminal GST; dsDNA, one strand shown. Put shortly:
as §1

For test [13], the target named is T8, ETS2 (Homo sapiens, UniProt P15036 1-469).
T8 sequence: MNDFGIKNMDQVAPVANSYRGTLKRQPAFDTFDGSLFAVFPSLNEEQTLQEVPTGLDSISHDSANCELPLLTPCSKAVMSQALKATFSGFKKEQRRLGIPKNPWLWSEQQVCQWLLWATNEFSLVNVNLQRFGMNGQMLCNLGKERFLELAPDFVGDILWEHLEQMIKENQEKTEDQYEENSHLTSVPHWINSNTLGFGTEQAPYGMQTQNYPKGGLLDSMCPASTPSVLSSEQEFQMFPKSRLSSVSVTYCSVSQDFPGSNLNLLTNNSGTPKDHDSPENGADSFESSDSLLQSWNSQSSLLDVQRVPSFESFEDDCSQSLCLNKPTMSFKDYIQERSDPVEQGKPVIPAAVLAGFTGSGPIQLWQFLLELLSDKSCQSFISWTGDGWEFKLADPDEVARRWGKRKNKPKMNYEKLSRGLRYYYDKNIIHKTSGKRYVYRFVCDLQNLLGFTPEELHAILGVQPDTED
As to conditions: protein: recombinant; tags: N-terminal GST; dsDNA, one strand shown. The method in brief: as §1

For test [14], the target named is T9, SPDEF (Homo sapiens, UniProt O95238 1-335).
T9 sequence: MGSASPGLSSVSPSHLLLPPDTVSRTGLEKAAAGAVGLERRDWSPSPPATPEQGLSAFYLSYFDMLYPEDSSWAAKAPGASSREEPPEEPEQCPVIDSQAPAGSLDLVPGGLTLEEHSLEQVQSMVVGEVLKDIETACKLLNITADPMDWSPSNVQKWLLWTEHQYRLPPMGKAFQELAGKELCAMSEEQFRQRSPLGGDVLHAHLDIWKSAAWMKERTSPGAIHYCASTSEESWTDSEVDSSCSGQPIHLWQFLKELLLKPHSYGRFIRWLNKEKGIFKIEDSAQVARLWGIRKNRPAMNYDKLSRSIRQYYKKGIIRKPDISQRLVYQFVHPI
As to conditions: protein: recombinant; tags: N-terminal GST; dsDNA, one strand shown. Put shortly: as §1

Test [15] has as its target T10, ETV7 (Homo sapiens, UniProt Q9Y603 1-341).
T10 sequence: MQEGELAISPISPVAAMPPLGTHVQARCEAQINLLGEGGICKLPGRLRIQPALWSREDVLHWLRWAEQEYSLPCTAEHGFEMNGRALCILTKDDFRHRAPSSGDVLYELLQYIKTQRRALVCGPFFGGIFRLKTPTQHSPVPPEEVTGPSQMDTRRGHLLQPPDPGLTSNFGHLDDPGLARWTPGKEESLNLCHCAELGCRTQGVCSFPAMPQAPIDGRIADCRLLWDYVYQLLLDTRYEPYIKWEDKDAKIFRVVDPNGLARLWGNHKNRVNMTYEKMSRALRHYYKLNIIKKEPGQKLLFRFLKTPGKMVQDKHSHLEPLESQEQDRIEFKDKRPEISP
The settings on record: protein: recombinant; tags: N-terminal GST; dsDNA, one strand shown. The method in brief: as §1

Test [16] concerns the target T11, ELF5 (Homo sapiens, UniProt Q9UKW6-2 1-255).
T11 sequence: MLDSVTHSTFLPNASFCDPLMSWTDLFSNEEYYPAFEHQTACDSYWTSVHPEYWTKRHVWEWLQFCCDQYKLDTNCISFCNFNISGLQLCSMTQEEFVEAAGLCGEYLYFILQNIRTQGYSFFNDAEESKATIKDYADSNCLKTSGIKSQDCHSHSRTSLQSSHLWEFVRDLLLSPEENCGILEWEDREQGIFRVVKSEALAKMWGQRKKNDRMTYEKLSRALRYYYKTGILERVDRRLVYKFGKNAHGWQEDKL
The settings on record: protein: recombinant; tags: N-terminal GST; dsDNA, one strand shown. The method in brief:
as §1

For test [17], the target named is T12, ETV3 (Homo sapiens, UniProt P41162-2 1-143).
T12 sequence: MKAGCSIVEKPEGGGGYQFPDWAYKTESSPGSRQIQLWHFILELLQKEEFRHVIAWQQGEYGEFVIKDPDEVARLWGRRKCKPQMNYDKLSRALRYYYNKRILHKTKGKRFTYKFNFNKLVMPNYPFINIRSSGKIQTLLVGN
The settings on record: protein: recombinant; tags: N-terminal GST; dsDNA, one strand shown. Put shortly:
as §1

Test [18] has as its target ETV6 (Homo sapiens, UniProt P41212 1-452). The settings on record: protein: recombinant; tags: N-terminal GST; dsDNA, one strand shown. The method in brief:
as §1

HSF1, sequence (Q00613 whole entry): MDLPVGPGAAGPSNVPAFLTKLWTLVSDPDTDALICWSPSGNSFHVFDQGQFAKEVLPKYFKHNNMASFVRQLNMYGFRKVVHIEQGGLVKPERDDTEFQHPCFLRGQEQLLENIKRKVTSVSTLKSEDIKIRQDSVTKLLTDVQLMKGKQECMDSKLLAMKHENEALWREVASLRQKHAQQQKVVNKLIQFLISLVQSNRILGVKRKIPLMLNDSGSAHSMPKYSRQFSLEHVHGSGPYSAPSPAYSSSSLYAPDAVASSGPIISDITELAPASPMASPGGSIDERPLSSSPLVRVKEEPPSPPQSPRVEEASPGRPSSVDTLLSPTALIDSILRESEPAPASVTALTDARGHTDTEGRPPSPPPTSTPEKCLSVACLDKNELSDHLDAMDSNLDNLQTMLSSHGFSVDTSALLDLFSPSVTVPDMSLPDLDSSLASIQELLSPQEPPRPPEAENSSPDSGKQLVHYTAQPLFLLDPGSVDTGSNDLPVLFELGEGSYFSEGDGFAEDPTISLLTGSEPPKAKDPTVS
ETV6, sequence (P41212 whole entry): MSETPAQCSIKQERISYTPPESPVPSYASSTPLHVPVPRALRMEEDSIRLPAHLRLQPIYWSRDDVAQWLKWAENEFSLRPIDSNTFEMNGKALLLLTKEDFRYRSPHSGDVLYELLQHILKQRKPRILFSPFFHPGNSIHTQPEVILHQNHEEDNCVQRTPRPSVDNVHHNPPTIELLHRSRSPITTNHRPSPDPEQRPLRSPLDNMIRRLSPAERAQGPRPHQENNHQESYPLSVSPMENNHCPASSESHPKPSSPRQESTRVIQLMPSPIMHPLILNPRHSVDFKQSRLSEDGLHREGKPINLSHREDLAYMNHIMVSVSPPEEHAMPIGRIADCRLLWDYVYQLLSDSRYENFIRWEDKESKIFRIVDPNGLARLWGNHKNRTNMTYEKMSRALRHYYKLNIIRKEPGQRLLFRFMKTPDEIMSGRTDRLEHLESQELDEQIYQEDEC
ETV1, sequence (P50549 whole entry): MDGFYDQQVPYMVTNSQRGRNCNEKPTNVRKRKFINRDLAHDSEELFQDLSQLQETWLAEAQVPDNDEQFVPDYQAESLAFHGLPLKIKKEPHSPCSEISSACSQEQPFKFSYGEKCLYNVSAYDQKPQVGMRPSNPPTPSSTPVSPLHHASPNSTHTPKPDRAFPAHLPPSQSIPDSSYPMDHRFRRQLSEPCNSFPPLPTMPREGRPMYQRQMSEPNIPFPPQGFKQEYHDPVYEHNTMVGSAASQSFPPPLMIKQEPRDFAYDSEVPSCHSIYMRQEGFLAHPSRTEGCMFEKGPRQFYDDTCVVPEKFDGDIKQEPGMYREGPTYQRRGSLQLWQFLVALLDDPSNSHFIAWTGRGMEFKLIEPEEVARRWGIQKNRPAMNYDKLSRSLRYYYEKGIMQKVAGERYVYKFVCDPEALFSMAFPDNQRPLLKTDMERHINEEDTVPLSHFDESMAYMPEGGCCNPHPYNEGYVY
CRX, sequence (O43186 whole entry): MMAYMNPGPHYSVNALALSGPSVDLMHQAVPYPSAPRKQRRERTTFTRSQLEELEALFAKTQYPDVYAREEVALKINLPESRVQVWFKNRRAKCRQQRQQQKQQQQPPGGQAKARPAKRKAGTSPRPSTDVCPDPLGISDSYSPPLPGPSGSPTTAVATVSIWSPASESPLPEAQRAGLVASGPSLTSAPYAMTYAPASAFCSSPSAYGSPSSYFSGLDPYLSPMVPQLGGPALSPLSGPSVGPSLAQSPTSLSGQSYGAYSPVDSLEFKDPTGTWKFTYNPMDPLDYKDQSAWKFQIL
ETV5, sequence (P41161 whole entry): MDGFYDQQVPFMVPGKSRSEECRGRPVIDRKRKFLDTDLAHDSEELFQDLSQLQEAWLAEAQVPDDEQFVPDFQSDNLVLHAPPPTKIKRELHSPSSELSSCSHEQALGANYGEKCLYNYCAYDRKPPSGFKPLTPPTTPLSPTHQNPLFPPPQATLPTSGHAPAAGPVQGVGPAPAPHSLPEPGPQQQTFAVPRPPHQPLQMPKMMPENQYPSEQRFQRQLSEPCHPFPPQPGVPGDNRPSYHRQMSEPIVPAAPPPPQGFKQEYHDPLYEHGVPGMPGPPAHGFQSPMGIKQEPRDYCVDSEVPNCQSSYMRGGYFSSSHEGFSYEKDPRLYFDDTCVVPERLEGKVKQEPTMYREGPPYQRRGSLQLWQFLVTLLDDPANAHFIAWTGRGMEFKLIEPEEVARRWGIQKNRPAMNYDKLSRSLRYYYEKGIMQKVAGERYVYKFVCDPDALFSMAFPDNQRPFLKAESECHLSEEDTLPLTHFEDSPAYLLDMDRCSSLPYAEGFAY
ELF4, sequence (Q99607 whole entry): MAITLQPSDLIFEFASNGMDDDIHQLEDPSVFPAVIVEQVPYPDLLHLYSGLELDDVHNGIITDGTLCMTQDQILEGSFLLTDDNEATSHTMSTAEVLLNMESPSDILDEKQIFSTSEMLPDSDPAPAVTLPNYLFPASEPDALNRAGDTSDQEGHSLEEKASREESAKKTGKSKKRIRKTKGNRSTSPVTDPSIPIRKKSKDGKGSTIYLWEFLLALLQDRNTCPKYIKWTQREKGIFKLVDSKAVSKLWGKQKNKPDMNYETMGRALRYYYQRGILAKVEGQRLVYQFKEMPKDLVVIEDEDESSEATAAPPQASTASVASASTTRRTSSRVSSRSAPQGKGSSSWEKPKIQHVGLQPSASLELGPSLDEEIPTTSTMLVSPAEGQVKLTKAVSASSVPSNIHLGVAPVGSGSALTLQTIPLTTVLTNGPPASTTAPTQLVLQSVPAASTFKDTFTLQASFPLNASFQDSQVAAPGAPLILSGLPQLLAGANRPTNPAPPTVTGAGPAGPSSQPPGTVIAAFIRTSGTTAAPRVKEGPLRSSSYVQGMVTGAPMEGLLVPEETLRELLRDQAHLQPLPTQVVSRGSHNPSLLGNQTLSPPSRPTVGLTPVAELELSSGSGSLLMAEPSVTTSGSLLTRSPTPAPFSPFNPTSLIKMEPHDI

With ACTCTC, the binding signal in [1] was 1.42 fold enrichment (6-mer frequency, TF over GST control); in test [2], 1.42 fold enrichment (6-mer frequency, TF over GST control); in test [3], 1.55 fold enrichment (6-mer frequency, TF over GST control); in test [4], 1.47 fold enrichment (6-mer frequency, TF over GST control); in test [5], 1.49 fold enrichment (6-mer frequency, TF over GST control); in test [6], 1.55 fold enrichment (6-mer frequency, TF over GST control). For the same sequence, the binding signal in test [7] was 1.39 fold enrichment (6-mer frequency, TF over GST control); in test [8], 1.88 fold enrichment (6-mer frequency, TF over GST control); in test [9] it was 1.31 fold enrichment (6-mer frequency, TF over GST control); in [10] it was 1.53 fold enrichment (6-mer frequency, TF over GST control); in test [11] it was 1.42 fold enrichment (6-mer frequency, TF over GST control); in test [12] it was 1.49 fold enrichment (6-mer frequency, TF over GST control). The binding signal was 1.48 fold enrichment (6-mer frequency, TF over GST control) in test [13]; 1.45 fold enrichment (6-mer frequency, TF over GST control) in test [14]; 1.27 fold enrichment (6-mer frequency, TF over GST control) in test [15]; 1.37 fold enrichment (6-mer frequency, TF over GST control) in [16]; 1.5 fold enrichment (6-mer frequency, TF over GST control) in [17]; 1.33 fold enrichment (6-mer frequency, TF over GST control) in [18].
